Measurements published in PubChem BioAssay (Tox21).
Records with an inconclusive call do not appear. A call without a number means that no potency is given here. Activity calls are given as the source filed them. The call rests on the fitted dose curve; in most records, active means well fitted activation curve with a large enough effect in the repeat runs; inconclusive means weak or mixed curves; inactive means no such curve, though single readings can be large or run the other way.

Experiment: qHTS assay for small molecules that induce genotoxicity in human embryonic kidney cells expressing luciferase-tagged ATAD5 (AID 651632); further: nearly all actives have a fitted effect of over 15% in size
Conditions: HEK293T ATAD5-luciferase induction, 16 h; series mostly up to 83.3 µM
Excerpt: U.S. Tox21 Program National Center for Advancing Translational Sciences [NCATS] NIH Chemical Genomics Center [NCGC] U.S. Environmental Protection Agency [EPA] National Institutes of Environmental Health Sciences [NIEHS] National Toxicology Program [NTP] U.S. Food and Drug Administration [FDA] Tox21 Assay Overview: As cancer cells divide rapidly and during every cell division they need to duplicate their genome by DNA replication. The failure to do so results in the cancer cell death. Based on this concept, many chemotherapeutic agents were developed but have limitations such as low efficacy and severe side effects etc. A new cell based assay was developed to find the compounds that effectively block DNA replication either by directly damaging DNA or by inhibiting other cellular mechanisms. Enhanced Level of Genome Instability Gene 1 (ELG1; human ATAD5) protein levels increase in response to various types of DNA damage. Using a luciferase reporter-gene tagged with ATAD5, a cell-based assay [developed by Kyungjae Myung, NHGRI, NIH] was used to measure the induction of ATAD5 in human embryonic kidney cells (HEK293T). So, increase in luciferase activity can be used to identify the compounds that cause genetic stress.
Tox21 Assay Protocol Summary: For genotoxicity screening, 2,000 cells in 5 uL/well were dispensed into white, solid-bottom 1536-well plates using a Multidrop Combi (Thermo Scientific) dispenser. Following transfer of 23 nL compound or DMSO vehicle by a pin tool, the plates were incubated 16 hr at 37C and 5% CO2. 5 ul Amplite (AAT Bioquest, Inc.) was then added to each plate and following 30 min incubation at room temperature, luciferase activity was quantified on a ViewLux CCD-based plate reader.
With `CCOC(=O)CP(=O)(OCC)OCC` the Potency was “inactive”. For `O=C(Nc1ccccc1)N(Cc1ccc(Cl)cc1)C1CCCC1`, the Potency was “inactive”. In the case of `Nc1n[nH]c(N)n1`, the Potency is reported as “inactive”. For `C[N+](=O)[O-]`, the Potency was “inactive”. In the case of `CNNC`, the Potency is reported as “inactive”. In the case of `Oc1c(Cl)cccc1Cl`, the Potency is reported as “inactive”. For `Nc1cnn(-c2ccccc2)c(=O)c1Cl`, the Potency was “inactive”. In the case of `C[N+](C)=CCl`, the Potency is reported as “inactive”. For `CCC(Cl)[N+](=O)[O-]` (stereo not given), the Potency was “inactive”. For `CC(Oc1ccc(Oc2ncc(C(F)(F)F)cc2Cl)cc1)C(=O)O` (stereo not given), the Potency was “inactive”. With `ClCC(Cl)(Cl)Cl` the Potency was “inactive”. With `Clc1cccc(N2CCNCC2)c1` the Potency was “inactive”. With `O=C1OC(c2ccc(O)c(S(=O)(=O)O)c2)(c2ccc(O)c(S(=O)(=O)O)c2)c2c(Br)c(Br)c(Br)c(Br)c21` the Potency was “inactive”. With `CC(=O)[C@H]1CC[C@H]2[C@@H]3CC[C@H]4C[C@H](O)CC[C@]4(C)[C@H]3C(=O)C[C@]12C` the Potency was “inactive”. For `CN1CCN(C(=O)O[C@H]2c3nccnc3C(=O)N2c2ccc(Cl)cn2)CC1`, the Potency was “inactive”. For `CCCCc1ccc(O)cc1`, the Potency was “inactive”. For `COc1cc2c(cc1OC)[C@@]13CCN4CC5=CCO[C@H]6CC(=O)N2[C@H]1[C@H]6[C@H]5C[C@H]43`, the Potency was “inactive”. With `CCCCCCI` the Potency was “inactive”. With `C1CCC(C2CCCCC2)CC1` the Potency was “inactive”. In the case of `COC(=O)c1c(C(F)F)nc(C(F)(F)F)c(C2=NCCS2)c1CC(C)C`, the Potency is reported as “inactive”. For `Nc1c(Br)cc([N+](=O)[O-])cc1[N+](=O)[O-]`, the Potency was “inactive”. With `CC(C)[N+](=O)[O-]` the Potency was “inactive”. For `CCS(=O)(=O)CCSP(=O)(OC)OC`, the Potency was “inactive”. In the case of `COCC(=O)N(c1c(C)cccc1C)N1CCOC1=O`, the Potency is reported as “inactive”. For `CCC#N`, the Potency was “inactive”. For `CCOc1nc(C(Cl)(Cl)Cl)ns1`, the Potency was “inactive”. For `COC(=O)C(C)Oc1ccc(Oc2ccc(Cl)cc2Cl)cc1` (stereo not given), the Potency was “inactive”. With `CNC(=O)Oc1ccccc1C1OCCO1` the Potency was “inactive”. For `CC(N)=S`, the Potency was “inactive”. In the case of `CCC/C(=N\OCC)C1=C(O)CC(CC(C)SCC)CC1=O` (stereo not given), the Potency is reported as “inactive”. With `Cc1cc(C)c(C(=O)P(=O)(C(=O)c2c(C)cc(C)cc2C)c2ccccc2)c(C)c1` the Potency was “inactive”. With `CN(C)CCc1ccc(O)cc1` the Potency was “inactive”. With `CC(C)NCC(O)c1ccc(N)c(C#N)c1` (stereo not given) the Potency was “inactive”. For `Nc1ccccc1Cl`, the Potency was “inactive”. With `CNC(=O)Oc1c(C(C)(C)C)cc(C)cc1C(C)(C)C` the Potency was “inactive”. In the case of `CCOC(=O)/C=C(C)/C=C/C[C@@H](C)CCCC(C)C`, the Potency is reported as “inactive”. In the case of `CCCSP(=O)(OCC)Oc1ccc(Br)cc1Cl` (stereo not given), the Potency is reported as “inactive”. With `O=NN1CCN(N=O)CC1` the Potency was “inactive”. In the case of `C=C(C)[C@@H]1CC=C(C=O)CC1`, the Potency is reported as “inactive”. For `CC1=C(C(=O)Nc2ccccc2)S(=O)(=O)CCO1`, the Potency was “inactive”.
